Source: PubChem BioAssay
In the library only some 0.4% were active in any assay of this set; here they are far more common.
Rac1 mut GTP – alters GTP binding to activated mutant human Rac1; P63000; GST-Rac1 activated beads, fluorescent GTP binding, flow cytometry; actives lie on both sides; 100% means binding = to untreated wells; percent activity (GTP binding), % at 10 µM; hit rate 0.11% among 190,000;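 active means GTP binding at least 20 percentage points away from the 100% baseline, in either direction, so actives lie on both sides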
Rab2A wt mod – changes GTP binding to wildtype dog Rab2A, up or down. GST-Rab2 wt beads, Bodipy-GTP binding, flow cytometry. hit rate 0.19% among 190,000. GTP binding activity, % at 10 µM. P61105. AID 760;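 active means GTP binding activity at least 20 points away from 100%, either lowered or raised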
Rab7 wt GTP bind – dog Rab7 wildtype GTP binding, inhibitors and activators | GST-Rab7 beads, fluorescent GTP binding, flow cytometry; actives lie on both sides; untreated = 100%, excess cold GTP = 0% | AID 758 | hit rate 0.055% among 190,000 | GTP binding activity (percent of control), % at 10 µM;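 active means fluorescent GTP binding to Rab7 beads changed by at least 20 points from the 100% baseline, either direction, mostly lower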;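 further: median green fluorescence of bound Bodipy-FL-GTP per Rab7 bead population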
HRas wt GTP – modulators of GTP binding to human HRas wildtype; hit rate 0.14% among 190,000; GTP binding activity, % at 10 µM; P01112; GST-Ras wt beads, Bodipy-FL-GTP binding, flow cytometry; actives lie on both sides;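 active means GTP binding activity at least 20% away from the 100% baseline, either lowered as inhibitor or raised as activator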
Target sequence (P01112 whole entry, looked up): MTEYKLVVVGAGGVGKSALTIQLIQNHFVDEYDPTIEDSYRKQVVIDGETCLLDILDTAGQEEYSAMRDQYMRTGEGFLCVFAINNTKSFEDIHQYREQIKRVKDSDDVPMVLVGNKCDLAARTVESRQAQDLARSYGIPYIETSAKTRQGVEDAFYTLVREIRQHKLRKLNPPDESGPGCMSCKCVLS
Rac1 wt modul – modulators of human Rac1 wildtype GTP binding | GTP binding activity (% of control), % at 10 µM | P63000 | GST-Rac1 beads, fluorescent GTP binding, flow cytometry; actives lie on both sides; 0 = cold GTP competed, 100 = untreated | hit rate 0.27% among 190,000;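 active means GTP binding activity at least 20 points away from the 100% control level, either lower or higher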
Cdc42 wt GTP – human Cdc42 wildtype GTP binding change, either direction. P60953. GST-Cdc42 beads, Bodipy-GTP binding, flow cytometry; actives lie on both sides. percent activity (GTP binding), % at 10 µM. hit rate 0.2% among 190,000;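 active means percent activity GTP binding at least 20 points away from the 100% baseline, either down as inhibitor or up as activator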;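 further: median bead fluorescence of bound Bodipy-FL-GTP at 100 nM; below 100% means less GTP binding so inhibitor and above means activator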
Target sequence (P60953 whole entry, looked up): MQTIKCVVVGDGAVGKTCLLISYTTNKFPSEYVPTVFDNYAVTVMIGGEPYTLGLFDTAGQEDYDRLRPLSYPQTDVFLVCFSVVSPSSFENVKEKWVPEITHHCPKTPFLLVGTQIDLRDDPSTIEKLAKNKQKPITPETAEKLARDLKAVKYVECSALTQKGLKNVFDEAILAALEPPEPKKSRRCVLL
Of the large screens only hits and unclear results are named; the others gave an inactive call; [ ] = remark or other dose.

Cc1ccc2sc(NNC(=O)c3cc(=O)c4ccccc4o3)nc2c1C	Rac1 mut GTP 77
O=C(CSc1ncn[nH]1)CSc1ncn[nH]1	none
Cc1cccc(NC(=O)CN2C(=O)N/C(=C/c3ccc(-c4cccc(C(=O)O)c4C)o3)C2=O)c1	none
Cc1ccc(N2C(=O)c3ccccc3C2Nc2cccnc2)nc1 (centres undefined)	Rac1 wt modul 121[activator]
O=C(O)c1cc(-c2ccc(/C=C3/SC(=S)N(Cc4ccccc4)C3=O)o2)ccc1Cl	Rac1 mut GTP 77, Rab2A wt mod 78, Rac1 wt modul 74, Cdc42 wt GTP 76
CCc1nc2ccc(C(=O)O)cc2nc1CC	none
c1ccc2oc(-c3csc(N4CCOCC4)n3)cc2c1	none
CCNC(=S)Nc1cccc(F)c1C	none
CCOC(=O)c1c(NC(=O)/C=C/c2ccc3c(c2)OCO3)sc(C)c1CC	Rac1 mut GTP 77
O=C(Nc1cccc(Cl)c1)Nc1ccnc(-c2cccnc2)n1	Rab2A wt mod 67, HRas wt GTP 67, Rac1 wt modul 77, Cdc42 wt GTP 64
CCOC(=O)c1c(NC(=O)/C=C/c2ccc3c(c2)OCO3)sc(C)c1C	none
O=C(COC(=O)Cc1ccc(Cl)cc1)Nc1c(F)cccc1F	none
CN1CCC(N(C)C(=S)NCCc2ccccc2)CC1	none
CC(=O)c1ccc(NC(=S)NCc2ccc(Cl)cc2Cl)cc1	none
CSc1nnc(-c2cc(Br)ccc2N=Cc2c(C)[nH]n(-c3ccccc3)c2=O)c(=O)[nH]1	Cdc42 wt GTP 78
CCNC(=O)COC(=O)COc1ccc(Cl)cc1C	none
Cc1ccc(NC(=O)CN2C(=O)S/C(=C\c3ccc(-c4cccc(C(=O)O)c4C)o3)C2=O)cc1C	Cdc42 wt GTP 79
Cc1cccc2sc(NNC(=O)c3cc(=O)c4ccccc4o3)nc12	Rac1 mut GTP 74, Cdc42 wt GTP 77
CCCCn1c(SCC(=O)c2ccccc2)nc2c1c(=O)[nH]c(=O)n2C	Rac1 mut GTP 36, Rab2A wt mod 36, Rab7 wt GTP bind 21, HRas wt GTP 41, Rac1 wt modul 33, Cdc42 wt GTP 38
CCCCCn1c(SCCc2ccccc2)nc2c1c(=O)[nH]c(=O)n2C	none
CCOC(=O)Cn1c(=O)c2c(nc3n2CCN3Cc2ccccc2)n(C)c1=O	none
O=C(N/N=C/c1ccc2nccnc2c1)c1cccc([N+](=O)[O-])c1	Rac1 wt modul 77
COc1ccc2ccccc2c1/C=N/NC(=S)Nc1cc(S(=O)(=O)N2CCOCC2)ccc1N1CCOCC1	none
CC(C)CCNC(=O)Cc1ccc(Nc2nc(=S)[nH]c3ccccc23)cc1	Rab2A wt mod 75, HRas wt GTP 75, Rac1 wt modul 73
COc1cc(/C=C2\SC(=Nc3ccc(O)cc3)NC2=O)cc(OC)c1O	Rac1 wt modul 72, Cdc42 wt GTP 79
CCN(CC)C(=S)Nc1ccc2nc3n(c(=O)c2c1)CCCCC3	none
Cc1nc2sccn2c1-c1nc(-c2cc3ccccc3o2)cs1	Rab2A wt mod 77, Rac1 wt modul 79
NC1=NC(=O)/C(=C\c2ccc(O)c([N+](=O)[O-])c2)S1	Rab2A wt mod 63, HRas wt GTP 66, Rac1 wt modul 78, Cdc42 wt GTP 61
Cc1cc(C)c(S(=O)(=O)N2CCCOC2CNC(=O)C(=O)NCc2ccncc2)c(C)c1 (centres undefined)	none
O=C(Cc1c(O)c2ccccc2[nH]c1=O)NC1CCCCCC1	none
Cc1nc2nc(SCC(=O)NCCN3CCOCC3)nn2c(C)c1Cc1ccccc1	none
Cc1ccc(O)c(N=Cc2cc(Cc3ccccc3)cc([N+](=O)[O-])c2O)c1	Rac1 mut GTP 68, Rab2A wt mod 74, Rab7 wt GTP bind 79, Rac1 wt modul 77, Cdc42 wt GTP 76
COc1cc(/C=N/NC(=O)c2sc(N)c(C#N)c2C)ccc1O	none
C[n+]1ccc(C(=O)N/N=C/c2ccco2)cc1	none
COc1cc2[nH]c(=S)n(CC3CCCO3)c(=O)c2cc1OC (centres undefined)	none
CC(=O)Cn1nnc2sc(-c3ccccc3)cc2c1=O	none
O=C(Cn1cnc2cc([N+](=O)[O-])ccc2c1=O)NCc1ccc(Cl)cc1	Rac1 wt modul 74, Cdc42 wt GTP 77
Cc1sc2ncnc(N/N=C/c3ccc(O)cc3)c2c1C	Rab2A wt mod 77
C=C(C)COc1ccc(-c2n[nH]c(C)c2-c2ccc(Br)cc2)c(O)c1	Rac1 wt modul 79
O=C1NC(=Nc2ccc(O)cc2)S/C1=C/c1ccco1	none
Cc1ncc(CO)c(/C=N/NC(=O)c2cc3c(s2)CCCC3)c1O	none
COc1cc(/C=C2/SC(N)=NC2=O)ccc1Oc1ccc([N+](=O)[O-])cc1[N+](=O)[O-]	none
O=C(COc1ncnc2cc([N+](=O)[O-])ccc12)NC(=O)NC1CCCCC1	Rab2A wt mod 79, Rac1 wt modul 75
C/C(=C1/SC(=S)N(CCC(=O)O)C1=O)c1ccc(O)cc1	Rac1 mut GTP 77
CCC(C)NC(=O)COC(=O)c1oc2ccccc2c1CSc1ccc(Cl)cc1 (centres undefined)	none
COc1cc2c(C)nc3c(c(C)nn3-c3ccccc3)c2cc1OC	Rac1 wt modul 72
Cc1cc(Cl)ccc1OCC(=O)OCC(=O)Nc1ccc(F)c([N+](=O)[O-])c1	Rab2A wt mod 64, HRas wt GTP 74, Cdc42 wt GTP 77
CCOC(=O)c1c(C)[nH]c(C(=O)COC(=O)/C=C/c2ccc(OCC#N)c(OC)c2)c1C	none
COc1cc2[nH]c(=S)nc(NCC3CCCO3)c2cc1OC (centres undefined)	Rac1 wt modul 74, Cdc42 wt GTP 74
O=C(/C=C/c1ccccc1)NC(NC(=S)Nc1cccc(O)c1)C(Cl)(Cl)Cl (centres undefined)	none
